High-throughput results deposited in PubChem BioAssay by several laboratories.
HSP90 inh: blocks HSP90-mediated luciferase refolding in reticulocyte lysate; Rabbit reticulocyte lysate, luciferase refolding luminescence, 3 h; inhibition, % at 5.6 µM; 0.91% of 290,000 active; AID 1789;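 active = inhibition above the screen-wide mean plus 3 SD, computed separately per campaign, cut at about 16% in these data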;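 note: inhibitors lower the luminescence because luciferase stays unfolded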
PG9 Ab binder: small molecules binding HIV-1 gp120 antibody PG9. TR-FRET gp120-PG9 antibody binding. inhibition, % at 6.7 µM. 0.43% of 360,000 active. AID 624416; in the data active = inhibition above about 8.5%
HSF1 inh: HSF1 inhibition. 0.77% of 300,000 active. AID 2098. activity change, negative = inhibition, % at 7.5 µM (by protocol). NIH3T3-HGL HSE-luciferase, MG132-induced, luminescence 8 h; hits give low values;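 active = more than half of replicate wells show activity change below -50%, luminescence cut by over half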;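 note: luciferase reports HSF-1 transcriptional activity via heat shock element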
FXN GAA850 act: increases GAA850 frataxin promoter reporter activity; HEK293 lucGAA850 FXN promoter luciferase reporter, 24 h; percent of 10 µM SAHA response; activation, % at 6 µM; 0.56% of 360,000 active; AID 540364;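 active = activation above the average of all compounds screened plus 3 SD, cutoff fixed separately per campaign, cut at about 7.5% in these data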
AI-2 QS mod: modulates the Vibrio harveyi AI-2 quorum sensing system. Vibrio harveyi JMH597 AI-2 luminescence/OD600 ratio, 9 h; hits give low values; strain lacks LuxN and CqsS sensors; 0 = neutral-control median. activity change, % at 7.5 µM. 0.4% of 300,000 active. AID 2094; in the data active = activity change below about -75%, passing the limit was not always enough;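 note: luminescence divided by OD600 gain over 9 h not by final OD600 alone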
SMARCA2 activ: increases SMARCA2 function in MMTV reporter cells; activation, % at 9.1 µM; MG213 cells, MMTV-luciferase reporter, dexamethasone, overnight; 1% of 370,000 active; AID 652017; in the data active = activation above about 7.8%
SMARCA2 conf: SMARCA2 activation, confirmation screen. activation, % at 9.1 µM. MG213 cells, MMTV-luciferase with dexamethasone, luminescence, overnight; MG213 cells expressing E1A, Rb sequestered; DMSO wells 0%, reference activator 100%. 30% of 3,500 active. shares compounds with SMARCA2 activ;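 active = activation above its plate's cutoff, the mean activation of tested wells plus 3 SD, cut at about 7.9% in these data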
GAL4-VP16 Luc: activates GAL4-VP16 luciferase, flagging SMARCA2 activator hits. HEK293 GAL4-VP16 pG5luc reporter, luciferase luminescence; scaled: DMSO wells 0%, SAHA wells 100%. 41% of 3,500 active. activation, % at 9.1 µM. shares compounds with SMARCA2 activ;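 active = activation above the solvent-only control well mean plus 3 SD, averaged across control plates, cut at about 5.2% in these data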
Numbers stand for hits; . = inactive; / = not tested or not shown. Compounds with a hit are over-represented: about 3.4% of the library has one in this group of screens.

SMILES | HSP90 inh | PG9 Ab binder | HSF1 inh | FXN GAA850 act | AI-2 QS mod | SMARCA2 activ | SMARCA2 conf | GAL4-VP16 Luc
CCC(CO)Nc1cccc2c1S(=O)(=O)N(Cc1cn(Cc3ccc(F)cc3)nn1)Cc1ccccc1O2 (configuration not stated) | / | / | / | / | / | . | / | /
COc1ccc(CNS(=O)(=O)CC2NCc3ccc(C)cc32)cc1 (configuration not stated) | / | / | / | / | / | . | / | /
Cc1cccc(Cn2ncc(Cl)c(Cl)c2=O)c1 | . | . | . | . | . | 10.0 | . | .
NC(=O)c1ccc(NCCc2cccs2)cc1 | / | . | / | / | / | . | / | /
CC(C)[n+]1ccn(C2=C([O-])c3ccccc3C(=O)/C2=N\S(=O)(=O)c2ccccc2)c1 | . | . | . | . | . | . | / | /
CCOC(=O)N(C)C[C@@H]1OCc2ccccc2-c2c(n(C)c3ccccc23)C(=O)N([C@H](C)CO)C[C@H]1C | / | . | / | . | / | . | / | /
CSc1ccccc1NC(=O)c1cc(C(C)C)on1 | . | . | . | . | . | 8.0 | . | 7.9
N#Cc1c(NC(=S)NC(=O)C2CCCC2)sc2c1CCCCC2 | . | . | . | . | . | 13 | . | .
CN(C)CCNc1ccc(CO)c2sc3ccc(O)cc3c(=O)c12 | / | . | / | . | / | 14 | . | 11
COc1cccc(NC(=O)CN2C(=O)c3cccnc3Oc3ccc(Cl)cc32)c1 | . | . | . | . | . | 8.3 | . | .
O=C(Nc1ccc2c(c1)OCCO2)C(=S)NCc1ccccc1 | . | . | . | . | . | 9.7 | . | .
Cc1ccc(-n2sc3ccccc3c2=O)cc1 | . | . | . | . | . | 8.0 | 11 | .
CCC(=O)c1ccc(OCC(=O)Nc2ccc3c(c2)OCCO3)cc1 | / | . | / | . | / | . | / | /
CC(C)(C)SCCNC(=O)/C=C/c1ccccc1 | . | . | . | . | . | 8.1 | . | .
C=C1C(=O)[C@]23C[C@H]1CC[C@H]2[C@]1(C)[C@@H](O)CC[C@@](C)(C(=O)O)[C@H]1C[C@@H]3O | / | . | / | / | / | 21 | 37 | .
COc1cccc(N2CCN(C(=O)c3ccc(CSc4nc5ccncc5[nH]4)cc3)CC2)c1 | . | . | . | . | . | . | / | /
CSc1ccccc1NC(=O)c1cc(-c2ccc3c(c2)OCO3)on1 | . | . | . | . | . | 10.4 | . | .
COc1ccccc1-n1ccnc(SCC(=O)NC2CCCC2)c1=O | / | . | . | . | . | . | / | /
CCOc1ccc(OCC)c(NC(=O)C2CCN(S(=O)(=O)c3cccnc3)CC2)c1 | . | . | . | . | . | . | / | /
O=C(N/N=C/c1c(-c2ccccc2)[nH]c2ccccc12)c1cccnc1 | . | . | . | . | . | . | / | /
CC(C)c1ccc(C(=O)NN2C(=O)C3CCCCC3C2=O)cc1 (configuration not stated) | . | . | . | . | . | 13 | 9.3 | 8.5
COc1ccc([C@H]2N[C@]3(CCCN(Cc4ccco4)C3=O)[C@H]3C(=O)N(Cc4ccccc4)C(=O)[C@@H]23)cc1 | / | . | / | . | / | 9.0 | . | .
O=c1c2c(nc3cc(-c4cccc(Cl)c4)[nH]n13)CCC2 | . | . | . | . | . | 10 | 16 | 13
O=C(N/N=C/c1ccc(OC(=O)c2ccccc2)cc1)c1cccc(O)c1 | . | . | . | . | . | 10.0 | . | .
CCCOc1ccc(-c2nnc(N)s2)cc1 | . | . | . | . | . | 9.6 | 11.1 | 8.0
SMILES | HSP90 inh | PG9 Ab binder | HSF1 inh | FXN GAA850 act | AI-2 QS mod | SMARCA2 activ | SMARCA2 conf | GAL4-VP16 Luc
C[C@@H]1CN([C@H](C)CO)C(=O)c2cc(NC(=O)Nc3ccccc3)ccc2O[C@@H](C)CCCCO[C@H]1CN(C)S(C)(=O)=O | / | . | / | / | / | . | / | /
COCCNc1ncnc2c1cnn2-c1ccc(Cl)cc1 | . | . | . | . | . | 8.4 | 17 | 10
O=C(NC1CCCC1)[C@@H]1CCCN1C(=O)[C@@H](NC(=O)N1CCOCC1)C1CCCCC1 | / | . | / | / | / | . | / | /
COC(=O)C1=C(C)N(C)C(=NCc2cccc(C(F)(F)F)c2)NC1c1cccc(Cl)c1 (configuration not stated) | / | . | / | / | / | . | / | /
CCOC(=O)c1csc(-c2ccc(OC)c(OC)c2)n1 | . | . | . | . | . | . | / | /
O=C1NC2c3c(I)sc(I)c3C(=O)C2O1 (configuration not stated) | / | . | / | . | / | 8.7 | . | .
COc1ccccc1-c1nc(=S)c(C(C)=O)c(C)[nH]1 | . | . | . | . | . | 12.4 | . | .
CC(C)c1ccc(/C=N/NC(=O)CC(=O)NC2CCCCC2)cc1 | . | . | . | . | . | 8.4 | . | .
CCOC(=O)[C@@]12CCC3=C1N(CCC3)C(=O)[C@H](CC(=O)NCc1cccs1)C2 | / | / | / | / | / | . | / | /
CN1CCN(c2ccc(-c3cccc(NC(=O)COc4ccccc4)c3)nn2)CC1 | / | . | . | . | . | 8.4 | . | 12.5
O=C(CSc1nnc(Cc2cccs2)n1-c1ccccc1)Nc1ccccc1-c1ccccc1 | / | / | / | / | / | . | / | /
CC(C)n1cnc2c(NCc3ccc(S(N)(=O)=O)cc3)nc(NCc3ccc(S(N)(=O)=O)cc3)nc21 | / | . | . | . | . | . | / | /
COc1ccc(CCCC(=O)Nc2cc(C)ccc2OC)cc1 | . | . | . | . | . | . | / | /
COc1cccc(C2N=C(c3ccccc3C)NO2)c1OC (configuration not stated) | . | . | . | . | . | 8.0 | . | .
CC(C)CCN(C(=O)Cc1ccccc1F)c1c(N)n(Cc2ccccc2)c(=O)[nH]c1=O | . | . | . | . | . | . | / | /
CC(C)[C@H](CO)Nc1nc(NCc2ccc(S(N)(=O)=O)cc2)c2ncn(C(C)C)c2n1 | / | . | . | . | . | 10 | 7.9 | .
O=C(CSc1nc2ccccc2nc1N1CCOCC1)N1CCN(c2cccc(C(F)(F)F)c2)CC1 | / | / | / | / | / | . | / | /
O=C(NCc1ccccc1)[C@@H]1CCCN1C(=O)[C@@H](NS(=O)(=O)c1ccc(F)cc1F)c1ccccc1 | / | . | / | / | / | . | / | /
COC[C@@H](O)[C@H]1OCc2cc(OC)ccc2[C@@H]1/C=C/c1ccccc1 | / | . | / | / | / | . | / | /
O=C1NC(c2ccc3c(c2)OCO3)c2c(-c3ccccc3)n[nH]c21 (configuration not stated) | / | . | / | / | / | . | / | /
COc1ccc2noc3c2c1C(=O)c1ccccc1-3 | / | . | . | . | . | 16 | 8.4 | .
O=C(N/N=C/c1ccc([N+](=O)[O-])s1)c1ccccc1Br | . | . | . | . | / | . | / | /
Nc1nc2c(ncn2[C@@H]2O[C@H](C(=O)N[C@H](Cc3ccccc3)C(=O)NCc3ccc4c(c3)OCO4)[C@@H](O)[C@H]2O)c(=O)[nH]1 | / | . | / | / | / | . | / | /
c1ccc(-c2csc(Nc3ccc4c(c3)OCO4)n2)cc1 | / | . | / | / | / | 11.3 | . | 9.3
CCCN1CCCCC(NC(=O)c2ccc(-c3ccccc3)cc2)C1=O (configuration not stated) | / | . | / | / | / | . | / | /
